Source: PubChem BioAssay
Activity calls are given as the source filed them.

How the values were obtained:
[1] = test system: Human papillomavirus type 1a protein E7 (residues 44-93); experiment: HPV1a E7 fragment binders on microarrays, primary screen, biochemical, small-molecule microarray, residues 44-93, 635 nm fluorescence (AID 1108); settings: small-molecule microarray binding, fluorescence 635 nm; higher = more signal;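 also: E7 fragment applied at 1 µg/mL in TBST for 1 h at 4 C; score combines spot fluorescence with its signal to noise ratio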
[2] = modulators of HCV replicon luciferase signal, primary screen, HCV replication inhibitor project, Huh7 cells, luciferase reporter (AID 1109); settings: 48 h, higher = more signal;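 also: huh7 hepatoma cells harbouring a luciferase neomycin HCV replicon reporter; luciferase luminescence as measure of HCV replicon replication; test concentration not given here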
[3] = target: Left-right determination factor 2 (Homo sapiens) (UniProt O00292); experiment: LEFTY2 binders on small-molecule microarrays, primary screen, biochemical, small-molecule microarray, 635 nm fluorescence scan (AID 1110); settings: LEFTY2 binding, higher = more signal
Chain of Left-right determination factor 2 (Homo sapiens) (O00292 whole entry, looked up): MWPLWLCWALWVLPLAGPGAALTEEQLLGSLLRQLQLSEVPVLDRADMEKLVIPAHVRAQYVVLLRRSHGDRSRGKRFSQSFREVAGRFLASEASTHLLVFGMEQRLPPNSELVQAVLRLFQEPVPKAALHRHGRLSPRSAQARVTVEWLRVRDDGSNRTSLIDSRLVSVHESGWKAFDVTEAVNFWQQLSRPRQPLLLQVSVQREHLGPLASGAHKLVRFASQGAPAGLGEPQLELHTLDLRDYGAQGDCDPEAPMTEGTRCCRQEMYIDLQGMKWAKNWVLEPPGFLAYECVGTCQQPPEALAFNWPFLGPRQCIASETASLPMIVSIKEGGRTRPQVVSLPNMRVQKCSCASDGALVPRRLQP

[4] = target: Calmodulin-1 (Homo sapiens) (UniProt P0DP23); experiment: CALM1 binders on microarrays, EGTA buffer, profiling panel, biochemical, small-molecule microarray, Cy5-labelled CALM1 (AID 1111); settings: Cy5-CALM1 binding fluorescence, higher = more signal;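 also: labelled calmodulin applied in Tris saline Tween buffer holding calcium plus EGTA and DTT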
[5] = target: Calmodulin-1 (Homo sapiens) (UniProt P0DP23); experiment: calcium-bound CALM1 binders on microarrays, profiling panel, artefact control for SMM control-protein annotation, biochemical, small-molecule microarray, Cy5-labelled CALM1, plus calcium (AID 1112); settings: Cy5-CALM1 binding fluorescence, higher = more signal;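 also: score merges spot fluorescence with signal to noise from triplicate slides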
[6] = small-molecule microarray binders of probe aWnt5a, primary screen, biochemical, biotinylated probe, 635/667 nm fluorescence (AID 1113); settings: higher = more signal;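 also: score merges 667 nm fluorescence intensity with signal-to-noise per printed feature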
[7] = small-molecule microarray binders of probe aShh, primary screen, biochemical, biotinylated probe, 635/667 nm fluorescence (AID 1114); settings: higher = more signal;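 also: probe is biotin-labelled aShh protein from a stem cell growth factor screen; measures binding of labelled protein to compounds printed on the slide; score merges feature fluorescence at 667 nm with signal-to-noise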
[8] = small-molecule microarray binders of probe aNog, primary screen, biochemical, biotinylated probe, 635/667 nm fluorescence (AID 1115); settings: higher = more signal;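 also: probe is biotinylated aNog protein used at 0.15 µg/mL for 1 h at 4 C; z-score combines 667 nm fluorescence of each spot with its signal to noise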
[9] = target: Torsin-1A-interacting protein 1 (Homo sapiens) (UniProt Q5JTV8); experiment: LAP1 binders from COS7 cell lysate, primary screen, small-molecule microarray, 635/667 nm fluorescence (AID 1116); settings: COS7-hLAP1 lysate binding, 635 nm fluorescence, higher = more signal
Chain of Torsin-1A-interacting protein 1 (Homo sapiens) (Q5JTV8 whole entry, looked up): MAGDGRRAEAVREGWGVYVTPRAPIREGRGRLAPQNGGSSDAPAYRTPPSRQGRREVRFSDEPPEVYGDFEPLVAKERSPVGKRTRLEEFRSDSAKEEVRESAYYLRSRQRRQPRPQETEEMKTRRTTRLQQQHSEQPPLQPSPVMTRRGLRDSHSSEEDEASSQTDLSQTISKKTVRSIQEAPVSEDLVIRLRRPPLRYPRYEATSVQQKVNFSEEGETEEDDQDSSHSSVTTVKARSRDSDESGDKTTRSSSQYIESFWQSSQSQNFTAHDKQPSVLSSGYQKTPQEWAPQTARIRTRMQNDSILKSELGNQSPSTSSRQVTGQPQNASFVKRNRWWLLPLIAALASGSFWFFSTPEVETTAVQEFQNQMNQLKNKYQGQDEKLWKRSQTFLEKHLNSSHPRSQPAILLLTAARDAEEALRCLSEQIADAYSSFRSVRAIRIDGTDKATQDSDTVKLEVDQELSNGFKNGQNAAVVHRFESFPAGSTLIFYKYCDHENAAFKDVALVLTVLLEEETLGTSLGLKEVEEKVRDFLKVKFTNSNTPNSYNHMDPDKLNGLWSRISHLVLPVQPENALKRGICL

[10] = target: Alpha-bungarotoxin (Bungarus multicinctus) (UniProt P60615); experiment: alpha-bungarotoxin binders on microarray, profiling panel, artefact control for SMM control protein annotation, biochemical, small-molecule microarray, Alexa647 label, 635/667 nm fluorescence (AID 1117); settings: alpha-BTX-A647 binding fluorescence, higher = more signal
Chain of Alpha-bungarotoxin (Bungarus multicinctus) (P60615 whole entry, looked up): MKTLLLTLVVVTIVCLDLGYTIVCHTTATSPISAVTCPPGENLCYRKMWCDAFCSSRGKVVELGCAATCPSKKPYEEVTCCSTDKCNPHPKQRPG

Albumin (Bos taurus) = Albumin (Bos taurus) (UniProt P02769); experiment: bovine serum albumin binders on microarray, profiling panel, artefact control for SMM control protein annotation, biochemical, small-molecule microarray, Alexa647 label, 635/667 nm fluorescence (AID 1118); settings: BSA-A647 binding, fluorescence 635 nm, higher = more signal;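 also: score merges 667 nm emission intensity and signal-to-noise per printed compound spot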
Chain of Albumin (Bos taurus) (P02769 whole entry, looked up): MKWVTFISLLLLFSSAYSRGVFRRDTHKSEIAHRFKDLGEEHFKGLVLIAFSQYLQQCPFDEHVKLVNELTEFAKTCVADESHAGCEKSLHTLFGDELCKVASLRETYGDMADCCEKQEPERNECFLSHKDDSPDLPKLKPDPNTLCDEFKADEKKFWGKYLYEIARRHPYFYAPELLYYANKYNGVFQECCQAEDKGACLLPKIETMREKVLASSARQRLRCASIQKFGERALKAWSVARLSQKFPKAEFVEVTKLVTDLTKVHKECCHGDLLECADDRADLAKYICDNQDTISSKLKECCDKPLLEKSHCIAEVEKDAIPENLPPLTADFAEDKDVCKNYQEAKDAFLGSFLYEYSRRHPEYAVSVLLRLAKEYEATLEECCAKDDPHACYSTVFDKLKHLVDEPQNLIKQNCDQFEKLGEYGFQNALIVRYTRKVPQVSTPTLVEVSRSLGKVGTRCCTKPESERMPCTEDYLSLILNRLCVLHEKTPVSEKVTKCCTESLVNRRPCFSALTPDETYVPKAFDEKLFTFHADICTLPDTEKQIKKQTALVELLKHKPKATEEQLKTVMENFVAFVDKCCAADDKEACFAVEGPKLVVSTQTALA

[11] = small-molecule microarray binders of probe aXIP, primary screen, biochemical, NeuroSMM set, 635/667 nm fluorescence (AID 1119); settings: higher = more signal, called active from +8 up or from −8 down;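 also: probe is the protein aXip251-270 applied at 1 µg/mL to compound-printed slides; binding of probe to printed compounds measured as 667 nm fluorescence plus signal to noise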
[12] = small-molecule binders of probe aNOTCH3, primary screen, biochemical, small-molecule microarray, 635/667 nm fluorescence (AID 1120); settings: higher = more signal;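 also: probe is a biotin-tagged antibody raised against NOTCH3 rather than NOTCH3 protein; score merges spot fluorescence near 667 nm with spot signal to noise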
[13] = small-molecule binders of probe aNOTCH2, primary screen, biochemical, small-molecule microarray, 635/667 nm fluorescence (AID 1121); settings: higher = more signal;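 also: score merges feature fluorescence read at 667 nm with its signal to noise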
[14] = target: Carbonic anhydrase 2 (Homo sapiens) (UniProt P00918); experiment: CAII small-molecule binders, profiling panel, biochemical, small-molecule microarray, Alexa647-labelled CAII (AID 1122); settings: CAII-A647 binding fluorescence, higher = more signal
[15] = COS7 lysate on small-molecule microarray, probe aHis, 635 nm (AID 1123); settings: COS7 cell lysate, fluorescence, higher = more signal;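 also: z-score combines 667nm fluorescence intensity with signal-to-noise per printed compound spot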
[16] = compound binding in COS7 lysate, probe aLAP1, primary screen, cell lysate, small-molecule microarray (AID 1124); settings: probe aLAP1, fluorescence, higher = more signal;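 also: lysate comes from COS7 cells expressing LAP1 and is applied at 0.3 µg/mL; score merges spot fluorescence near 667 nm with signal-to-noise over triplicate slides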
Sam68 (KHDRBS1) = experiment: Sam68 small-molecule binders, primary screen, biochemical, small-molecule microarray, 635 nm fluorescence (AID 1125); settings: small-molecule microarray binding, higher = more signal;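 also: score merges 667 nm channel intensity with signal to noise over triplicate slides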
[17] = test system: Chordin-like protein 2 (CHRDL2); experiment: CHRDL2 small-molecule binders, primary screen, biochemical, small-molecule microarray, 635 nm fluorescence (AID 1126); settings: small-molecule microarray binding, fluorescence 635 nm; higher = more signal;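 also: printed compound slides probed with Chrdl2 protein at 4 µg/mL for 1 h at 4 C; score merges 667 nm emission intensity with signal to noise over three replicate slides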
[18] = target: Concanavalin-A (Canavalia ensiformis) (UniProt P02866); experiment: ConA small-molecule binders, primary screen, artefact control for SMM control protein annotation, biochemical, small-molecule microarray, Alexa647 label, 635 nm (AID 1127); settings: ConA-A647 binding fluorescence, higher = more signal;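 also: z combines 667 nm emission intensity with signal-to-noise across three replicate slides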
Chain of Concanavalin-A (Canavalia ensiformis) (P02866 whole entry, looked up): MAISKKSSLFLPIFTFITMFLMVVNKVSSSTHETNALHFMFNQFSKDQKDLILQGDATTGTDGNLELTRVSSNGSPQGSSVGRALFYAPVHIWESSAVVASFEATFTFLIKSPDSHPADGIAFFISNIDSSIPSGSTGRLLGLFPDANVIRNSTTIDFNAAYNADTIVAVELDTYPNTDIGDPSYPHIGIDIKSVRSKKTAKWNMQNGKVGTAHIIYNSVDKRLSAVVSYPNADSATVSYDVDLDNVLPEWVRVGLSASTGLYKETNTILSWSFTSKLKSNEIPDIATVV

Structure (SMILES)	composite z-score [1]	z-score [2]	composite z-score [3]	composite z-score [4]	composite z-score [5]	composite z-score [6]	composite z-score [7]	composite z-score [8]	composite z-score [9]	composite z-score [10]	composite z-score (Albumin (Bos taurus))	composite Z-score [11]	composite z-score [12]	composite z-score [13]	composite z-score [14]	composite z-score [15]	composite z-score [16]	composite z-score (Sam68 (KHDRBS1))	composite z-score [17]	composite z-score [18]
COc1cc2c(cc1OC)CN(C(=O)[C@H]1[C@@H]3C(=O)O[C@@H](c4ccccc4)[C@@H](c4ccccc4)N3[C@@H](c3ccc(OCCO)cc3)[C@]13C(=O)Nc1ccc(C#CCCO)cc13)CC2	1.43	-0.563	0.509	1.23	0.642	0.0668	-0.0146	0.033	1.02	1.72	0.592	0.524 (inactive)	0.0418	0.0292	0.434	2.2	1.25	1.29	0.0602	1.11
COC(=O)C(CC#Cc1ccc2c(c1)[C@]1(C(=O)N2)[C@H](C(=O)O)[C@H]2C(=O)O[C@H](c3ccccc3)[C@H](c3ccccc3)N2[C@@H]1c1ccccc1OCCO)C(=O)OC	0.851	-2.04	0.445	1.62	0.369	-0.001	0.108	0.767	1.1	1.79	0.788	-0.051 (inactive)	0.277	0.054	0.684	1.62	1.11	1.32	0.364	1.15
O=C1C[C@@](C(=O)NCC(F)(F)F)(c2ccc([N+](=O)[O-])cc2)[C@@H](c2ccc(CO)cc2)N1C1CCCCC1	1.04	-1.4	0.301	0.769	-0.088	-0.006	0.0898	0.0807	1.9	1.8	0.52	0.391 (inactive)	0.0488	0.0257	0.685	3.17	1.21	1.29	0.489	1.15
COc1ccc([Si](C)(C)[C@H]2[C@H](CCn3cc([C@H](O)c4ccccc4)nn3)O[C@@]3(C(=O)N(Cc4cccc(N5C(=O)c6cccc7cccc5c67)c4)c4ccccc43)[C@@H]2C)cc1	-0.56	-2.67	-0.823	0.419	1.13	-0.175	-0.2	0.206	-0.0061	-1.02	0.145	0.674 (inactive)	-0.185	-0.159	0.339	0.501	-0.0631	0.258	-1.54	-0.24
C=CC[C@@]1(C(=O)O)N=C(c2ccc(OCCCO)cc2)O[C@@H]1c1ccccc1	1.35	0.0165	-1.5	-0.815	-1.41	0.499	0.265	2.02	4.53	2.51	0.771	1.76 (inactive)	-0.293	0.247	0.527	2.71	0.724	0.732	-0.713	-0.587
COCCOC(=O)N1C(=O)[C@@]2(c3ccccc31)[C@H](C(=O)N1CCN(c3ncccn3)CC1)[C@H]1C(=O)O[C@H](c3ccccc3)[C@H](c3ccccc3)N1[C@@H]2c1ccc(OCCO)cc1	1.41	-1.42	0.708	0.89	0.316	-0.0944	0.0639	0.612	1.03	1.11	0.329	2.41 (inactive)	0.32	-0.0029	0.512	1.36	0.341	1.12	0.292	1.13
Cc1ccc(S[C@]2(C(=O)NC3CC3)CC(=O)N(Cc3ccccc3Cl)[C@@H]2c2ccc(CO)cc2I)cc1	1.45	-1.57	-0.355	0.156	-0.274	0.109	0.0062	-0.429	0.769	0.939	0.257	0.331 (inactive)	-0.0967	-0.0419	0.68	2.52	0.944	1.13	0.506	0.904
CCOC(=O)C[C@H]1[C@H](OC(=O)c2ccccc2-c2ccccc2)[C@@H](NC(=O)c2ccc3ccccc3n2)c2cc(OCCCO)ccc2N1C(=O)c1ccc2ccccc2n1	0.437	-0.863	0.152	-0.0654	-0.127	-0.174	-0.265	-0.328	0.358	0.567	0.202	-0.293 (inactive)	-0.0647	-0.0626	0.0023	0.626	-0.283	0.498	0.422	0.762
CCOC(=O)C1=CC[C@@H](c2ccc([N+](=O)[O-])cc2)N(S(=O)(=O)c2ccc(C)cc2)[C@H]1c1ccccc1	1.4	-1.55	0.995	0.455	0.423	0.0324	-0.0769	0.506	0.378	0.962	0.845	0.312 (inactive)	0.233	-0.0297	0.373	2.21	0.359	1.28	0.402	0.842
C=C(C(=O)CC[C@H](OC(=O)c1cccnc1)c1cccc(OCCO)c1)C(C)C	0.074	-3.63	-0.507	-1.21	-1.58	-0.124	0.0952	0.151	0.307	-0.0234	-0.849	0.587 (inactive)	-0.0971	-0.161	0.0143	0.0609	-0.0536	0.481	-0.507	-0.0842
CC(C)C[C@@H]1NC(=O)[C@H]2C[C@@H](C(=O)NCCCCCC[N+](C)(C)C)[C@@H](c3cccc(OCCO)c3)N2C1=O	-0.209	1.79	0.538	-0.432	-0.738	-0.152	-0.0035	-0.378	0.501	0.0962	0.107	0.831 (inactive)	-0.0967	-0.169	0.377	1.02	0.384	0.374	0.964	0.869
